# Measured values published in PubChem BioAssay.
# Active and inactive are the calls of the source. Unless noted, no rule for the calls is given here.
# Legend:
# [1] = A549 cell viability effects, profiling panel, calcein-AM fluorescence, 48 h, basal (AID 1162); conditions: higher = more signal; also: test concentration not given here
# [2] = adipocyte viability effects, profiling panel, cell-based, 3T3-L1 adipocytes, calcein-AM fluorescence, 48 h, basal (AID 1163); conditions: 3T3-L1 adipocytes viability, higher = more signal; also: test concentration not given here
# [3] = HepG2 cell viability effects, profiling panel, calcein-AM fluorescence, 48 h, basal (AID 1164); conditions: higher = more signal; also: test concentration not given here
# [4] = MM1S cell viability effects, profiling panel, calcein-AM fluorescence, 48 h, basal (AID 1165); conditions: higher = more signal;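 also: viability of MM1S multiple myeloma cells under basal unstimulated conditions; test concentration not given here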
# [5] = basal RPMI8226 viability, no added stimulus, profiling panel, cell-based, calcein-AM fluorescence, 48 h, PK04 Diversity Set (AID 1166); conditions: RPMI8226 myeloma viability, higher = more signal;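 also: cells grown under basal conditions without added stimulus; test concentration not given here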
# [6] = basal HepG2 mitochondrial membrane potential changes, profiling panel, cell-based, JC-1 fluorescence, 24 h, 100 nL compound (AID 1167); conditions: higher = more signal; also: test concentration not given here
# [7] = basal 3T3-L1 adipocyte mitochondrial potential changes, profiling panel, cell-based, JC-1 fluorescence, 3T3-L1 adipocytes, 24 h, 100 nL compound (AID 1168); conditions: JC-1 mitochondrial fluorescence, higher = more signal, called active from +8 up or from −8 down; also: test concentration not given here
# [8] = basal RPMI8226 mitochondrial membrane potential changes, profiling panel, cell-based, JC-1 fluorescence, 24 h, 100 nL compound (AID 1169); conditions: RPMI8226 myeloma, JC-1 mitochondrial potential fluorescence, higher = more signal; also: test concentration not given here
# [9] = basal MM1S mitochondrial membrane potential changes, profiling panel, cell-based, JC-1 fluorescence, 24 h, 100 nL compound (AID 1170); conditions: higher = more signal; also: test concentration not given here
# [10] = A549 lung cancer cell viability effects, profiling panel, resazurin fluorescence, 24 h, PK04 Diversity Set (AID 1171); conditions: higher = more signal, called active from +8 up or from −8 down; also: test concentration not given here
# [11] = HepG2 liver cancer cell viability effects, profiling panel, resazurin fluorescence, 24 h, PK04 Diversity Set (AID 1172); conditions: higher = more signal; also: test concentration not given here
# [12] = basal S. cerevisiae growth modulation, no modifier, primary screen, OD600, strain BY4716, 24 h, basal condition (AID 1173); conditions: OD600, 24 h, higher = more signal, called active from +8 up or from −8 down
# [13] = MM1S myeloma cell viability, profiling panel, resazurin fluorescence, basal, 24 h, PK04 Diversity Set (AID 1174); conditions: higher = more signal, called active from +8 up or from −8 down;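 also: MM1S multiple myeloma cell line; test concentration not given here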
# [14] = target: Dihydroorotate dehydrogenase (quinone), mitochondrial (Plasmodium falciparum (isolate 3D7)) (UniProt Q08210); assay: PfDHODH enzyme inhibitors, primary screen, biochemical, C-terminal His tag, absorbance 600 nm (AID 1175); conditions: DCIP absorbance 600 nm, higher = more signal, called active from +8 up or from −8 down;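 also: recombinant parasite enzyme with a five histidine tag at its C terminus; test concentration not given here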
# [15] = P. aeruginosa biofilm formation inhibitors, primary screen, strain PAO1, LB-PBS medium, absorbance 600 nm (AID 1176); also: test concentration not given here; conditions: P. aeruginosa PAO1 growth/biofilm, A600, 12 h; higher = more signal
# [16] = S. cerevisiae RM11-1a growth modifiers, primary screen, strain RM11-1a, OD600, basal, 24 h (AID 1177); conditions: OD600, 24 h, higher = more signal, called active from +8 up or from −8 down;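 also: cultures grown under basal conditions with no added stressor; test concentration not given here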
# [17] = E. coli acrAB mutant growth effects, primary screen, E. coli filamentation inducers, strain DRC39, OD650, 24 h (AID 1178); conditions: higher = more signal, called active from +8 up or from −8 down;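 also: growth measured as culture turbidity by optical density at 650 nm; test concentration not given here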
# [18] = E. coli acrAB mutant growth effects, primary screen, E. coli filamentation inducers, strain DRC39, OD650, 48 h (AID 1179);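 also: screen aims at cell division blockers that make cells filament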; conditions: E. coli DRC39 delta-acrAB growth, higher = more signal, called active from +8 up or from −8 down
# [19] = RPMI8226 myeloma cell viability, profiling panel, resazurin fluorescence, basal, 24 h, PK04 Diversity Set (AID 1180); conditions: higher = more signal;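 also: RPMI8826 multiple myeloma cell line at 5000 cells per well; test concentration not given here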
# [20] = target: E3 ubiquitin-protein ligase XIAP (Homo sapiens) (UniProt P98170); assay: XIAP binders, primary screen, biophysical, small-molecule microarray, fluorescence 635 nm (AID 1181); conditions: small-molecule microarray binding, higher = more signal;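 also: score merges 667 nm emission and signal to noise over triplicate slides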
# Sequence of E3 ubiquitin-protein ligase XIAP (Homo sapiens) (P98170 whole entry, looked up): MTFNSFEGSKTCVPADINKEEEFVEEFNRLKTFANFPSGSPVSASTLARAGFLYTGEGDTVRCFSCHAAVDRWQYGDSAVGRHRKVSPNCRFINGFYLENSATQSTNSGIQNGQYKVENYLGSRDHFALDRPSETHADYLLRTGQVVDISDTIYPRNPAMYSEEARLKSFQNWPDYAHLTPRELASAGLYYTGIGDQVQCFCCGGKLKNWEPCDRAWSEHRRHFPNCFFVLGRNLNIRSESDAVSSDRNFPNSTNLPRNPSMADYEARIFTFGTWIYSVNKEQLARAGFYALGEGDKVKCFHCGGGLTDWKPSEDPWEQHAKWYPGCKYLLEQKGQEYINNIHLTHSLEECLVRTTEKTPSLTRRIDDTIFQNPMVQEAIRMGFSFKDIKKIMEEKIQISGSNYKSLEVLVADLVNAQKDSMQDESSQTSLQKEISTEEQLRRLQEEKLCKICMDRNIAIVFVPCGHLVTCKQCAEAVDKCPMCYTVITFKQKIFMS
# Sequence of Dihydroorotate dehydrogenase (quinone), mitochondrial (Plasmodium falciparum (isolate 3D7)) (Q08210 whole entry, looked up): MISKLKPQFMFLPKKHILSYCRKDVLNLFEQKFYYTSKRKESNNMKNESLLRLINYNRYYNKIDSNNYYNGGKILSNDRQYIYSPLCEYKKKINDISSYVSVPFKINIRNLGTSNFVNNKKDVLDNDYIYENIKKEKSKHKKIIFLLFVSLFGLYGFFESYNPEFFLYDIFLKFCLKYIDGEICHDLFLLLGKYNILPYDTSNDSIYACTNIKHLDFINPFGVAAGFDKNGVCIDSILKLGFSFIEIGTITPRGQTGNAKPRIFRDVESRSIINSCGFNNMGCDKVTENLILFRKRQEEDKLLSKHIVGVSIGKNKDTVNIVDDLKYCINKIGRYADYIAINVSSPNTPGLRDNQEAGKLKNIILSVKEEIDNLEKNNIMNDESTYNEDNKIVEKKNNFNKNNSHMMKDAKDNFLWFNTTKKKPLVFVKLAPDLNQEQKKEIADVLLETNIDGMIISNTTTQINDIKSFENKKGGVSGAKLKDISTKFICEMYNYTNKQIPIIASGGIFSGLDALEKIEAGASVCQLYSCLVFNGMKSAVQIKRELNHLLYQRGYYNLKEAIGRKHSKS
Structure (SMILES),z-score [1],z-score [2],z-score [3],z-score [4],z-score [5],z-score [6],z-score [7],z-score [8],z-score [9],z-score [10],z-score [11],z-score [12],z-score [13],composite z-score [14],z-score [15],z-score [16],z-score [17],z-score [18],z-score [19],composite z-score [20]
COc1ccc(CCN2C(=O)[C@@]3(c4ccc([N+](=O)[O-])cc4)CC(=O)N(CC45CC6CC(CC(C6)C4)C5)[C@@H]3c3ccc(CO)cc32)cc1,1.44,0.0861,0.71,0.0097,-0.346,0.0982,0.0691 (inactive),-0.0825,0.997,0.616 (inactive),0.214,-0.12 (inactive),0.954 (inactive),-25.3 (active),0.298 (inactive),-0.16 (inactive),0.307 (inactive),0.241 (inactive),0.325,0.0325
C=CC[C@]1(C(=O)O)N=C(c2ccc(OCCCO)cc2)O[C@H]1c1ccccc1N=[N+]=[N-],0.144,0.722,-0.489,-2.19,-0.0144,0.0206,0.504 (inactive),-0.837,-0.783,0.909 (inactive),0.912,-0.761 (inactive),0.777 (inactive),0.589 (inactive),-1.1 (inactive),1.21 (inactive),2.63 (inactive),1.65 (inactive),0.248,-0.0095
COc1ccc([Si](C)(C)[C@@H]2[C@@H](CCO)O[C@]3(C(=O)N(Cc4ccccc4)c4ccccc43)[C@H]2C)cc1,-0.617,0.725,-0.495,-1.22,-2.05,2.34,0.358 (inactive),-0.181,0.849,-1.69 (inactive),-1,0.212 (inactive),-0.604 (inactive),0.825 (inactive),0.13 (inactive),0.347 (inactive),0.916 (inactive),-0.326 (inactive),-0.372,-0.232
COC(=O)[C@@]1(Cc2ccc(OC)cc2)[C@H]2c3cc(C(=O)N(C)C)n(Cc4ccc(C)c(F)c4F)c3C[C@H]2CN1C(=O)c1ccccc1,-1.81,-0.484,-1.15,-1.34,-1.5,0.00937,-0.589 (inactive),0.817,-1.3,1.41 (inactive),0.819,1.45 (inactive),0.468 (inactive),0.164 (inactive),0.0944 (inactive),2.26 (inactive),0.423 (inactive),-0.373 (inactive),1.37,0.385
CCOC(=O)C1=C[C@@H](c2ccccc2)N(S(=O)(=O)c2ccc(C)cc2)[C@H]1c1ccc(F)cc1,-1.39,-0.498,-2.67,-2.06,-1.34,2.45,-1.16 (inactive),-0.118,-0.00719,1.04 (inactive),-0.296,1.87 (inactive),-0.648 (inactive),-0.102 (inactive),0.216 (inactive),2.33 (inactive),-0.213 (inactive),-0.283 (inactive),-2.21,0.155
COC(=O)C1=CC(c2ccc(CO)cc2)=CC(C2CC2)N(Cc2sc3ccccc3c2Cl)C=C1C(=O)OC (stereo unspecified),-0.905,1.77,-0.651,-2.62,-4.22,1.72,0.982 (inactive),-0.804,-0.969,-1.3 (inactive),0.0452,-4.51 (inactive),-2.01 (inactive),-0.245 (inactive),,-0.844 (inactive),-2.1 (inactive),-1.67 (inactive),-1.75,0.0909
Cc1ccc(S[C@]2(C(=O)NCCCN(C)C)CC(=O)N(C3CCCCC3)[C@@H]2c2ccc(CO)cc2I)cc1,-0.272,1.8,-4.31,-3.25,-3.08,1.8,0.794 (inactive),-0.644,-1.84,-0.835 (inactive),-1.37,-2.6 (inactive),-7.69 (inactive),0.895 (inactive),,1.25 (inactive),-0.0999 (inactive),-0.737 (inactive),-5.11,-0.0636
CC(C)(C)OC(=O)CC[C@]1(C(=O)NCCN2CCOCC2)N=C(c2ccc(OCCCO)cc2)O[C@H]1c1ccccc1CN=[N+]=[N-],0.327,1.13,0.0133,1.31,-0.722,-0.131,0.289 (inactive),-0.0354,0.671,0.619 (inactive),-0.0646,-1.56 (inactive),1.07 (inactive),-0.114 (inactive),,-1.36 (inactive),1.16 (inactive),0.277 (inactive),1.38,0.564
C=CCN(C(=O)C1N(c2ccc(CCO)cc2)C(=O)C2C(C(=O)O)C3C=CC21O3)C(C)(C)C (stereo unspecified),0.478,1.86,0.134,1.69,-0.265,0.556,2.37 (inactive),0.0149,1.08,-1.3 (inactive),0.43,-1.39 (inactive),1.06 (inactive),-0.363 (inactive),,-1.41 (inactive),1.44 (inactive),0.94 (inactive),0.327,-0.253
C[N+](C)(C)CCCC[C@@H]1NC(=O)[C@H]2C[C@@H](C(=O)NCc3ccc(F)cc3)[C@@H](c3cccc(OCCO)c3)N2C1=O,0.191,1.01,-0.676,-1.04,0.366,1.79,1.06 (inactive),-0.397,0.392,0.656 (inactive),0.523,-1.84 (inactive),1.33 (inactive),-0.347 (inactive),,-1.62 (inactive),0.765 (inactive),0.604 (inactive),-0.0523,0.245
O=C1O[C@@H](c2ccccc2)[C@@H](c2ccccc2)N2[C@@H](c3ccc(O)cc3)[C@]3(C(=O)Nc4ccccc43)[C@@H](C(=O)N3CCN(c4ncccn4)CC3)[C@H]12,0.661,-0.957,1.15,-1.16,-1.77,-0.235,1.72 (inactive),-0.455,-0.618,-0.133 (inactive),0.838,-0.863 (inactive),-0.798 (inactive),-0.63 (inactive),,-0.0045 (inactive),0.208 (inactive),1.05 (inactive),-0.442,-0.311
CN(C)C(=O)[C@@]1(Cc2ccccc2N=[N+]=[N-])N=C(c2ccc(OCCCO)cc2)O[C@H]1c1ccccc1CN=[N+]=[N-],-0.996,1.16,-1.23,-2.91,-3.39,2.17,0.618 (inactive),-0.904,-0.679,0.276 (inactive),1.12,-1.4 (inactive),-0.437 (inactive),-0.812 (inactive),,-0.726 (inactive),2.45 (inactive),0.842 (inactive),-1.67,0.229
C=CCC(OC(C)=O)[C@@H]1[C@@H](N(Cc2cc3ccccc3o2)C(=O)Cc2ccc(F)cc2)c2cc(OCCCO)ccc2N1C(=O)c1ccc(-c2ccccc2)cc1 (stereo partly specified),1.79,0.0893,1.01,0.661,0.708,2.84,0.756 (inactive),0.602,0.0416,1.18 (inactive),1.13,-0.588 (inactive),-0.518 (inactive),-0.177 (inactive),,-0.157 (inactive),1.17 (inactive),0.845 (inactive),0.673,-0.332
COc1cccc([C@H]2N[C@H](C(=O)O)CC[C@@H]2C)c1,0.0912,2.03,-0.175,0.543,-1.36,1.16,0.75 (inactive),-0.358,0.632,-0.336 (inactive),-0.104,-1.03 (inactive),0.975 (inactive),-2.33 (inactive),,-0.393 (inactive),-0.914 (inactive),-0.83 (inactive),0.761,0.169
Cc1ccc(N2C(=O)c3ccccc3[C@@H](C(=O)NCc3ccccc3)[C@@H]2c2ccc(CO)cc2)nc1,1.08,1.14,-0.296,0.2,1.18,0.532,1.07 (inactive),0.0567,0.202,0.737 (inactive),0.138,0.0819 (inactive),1.36 (inactive),0.787 (inactive),,1.11 (inactive),-0.0753 (inactive),-0.0787 (inactive),1.06,0.02
CC(C)[Si]1(C(C)C)OCc2cc(C3CC3)nc(-c3ccccc3)c21,0.0145,1.06,-0.899,-0.319,-1.54,-0.012,1.6 (inactive),-0.373,0.542,1 (inactive),0.883,-1.53 (inactive),0.972 (inactive),0.135 (inactive),,-1.75 (inactive),1.39 (inactive),0.656 (inactive),0.536,0.0399
C[C@@H]1CC[C@H]2C(=O)N3CCC[C@H]3C(=O)N2[C@H]1c1ccc(Br)cc1,1.09,-0.0296,0.0327,0.517,0.0262,0.412,1.02 (inactive),-0.167,0.324,0.673 (inactive),1.55,-0.654 (inactive),0.864 (inactive),0.238 (inactive),,0.393 (inactive),0.898 (inactive),0.8 (inactive),0.506,-0.193
C/C(=N\O)C(=O)NCCCCCNC(=O)OCc1ccccc1,1.3,0.895,0.206,0.476,0.239,1.09,0.334 (inactive),-0.561,1.24,0.707 (inactive),1.09,-2.13 (inactive),-0.158 (inactive),-0.4 (inactive),,-0.608 (inactive),2.59 (inactive),1.43 (inactive),0.73,-0.258
C=CC[C@]1(C(N)=O)N=C(c2ccc(OCCCO)cc2)O[C@H]1c1ccccc1CN=[N+]=[N-],0.919,2.24,-0.509,-0.562,-1.37,2.69,-0.436 (inactive),-0.434,0.501,0.01 (inactive),0.394,-1.06 (inactive),1.06 (inactive),0.199 (inactive),,-0.592 (inactive),2.91 (inactive),1.21 (inactive),1.1,-0.16
